Data reported in PMC7862700, “An all-to-all approach to the identification of sequence-specific readers for epigenetic DNA modifications on cytosine”.

Columns and labels:
Assay in all cases: DAPPL (digital affinity profiling via proximity ligation, sequencing); 10 mM Tris-HCl pH 7.5, 50 mM NaCl, 1 mM DTT, 4% glycerol, room temperature, 30 min; GST-TFs on glutathione beads, 16-mer random dsDNA library, 0.1% formaldehyde crosslink after washing; high values mean tight binding
FLI1 = target: T1, FLI1 (Homo sapiens, UniProt Q01543 1-452); conditions: protein: recombinant; tags: N-terminal GST; dsDNA, one strand shown
T1 sequence: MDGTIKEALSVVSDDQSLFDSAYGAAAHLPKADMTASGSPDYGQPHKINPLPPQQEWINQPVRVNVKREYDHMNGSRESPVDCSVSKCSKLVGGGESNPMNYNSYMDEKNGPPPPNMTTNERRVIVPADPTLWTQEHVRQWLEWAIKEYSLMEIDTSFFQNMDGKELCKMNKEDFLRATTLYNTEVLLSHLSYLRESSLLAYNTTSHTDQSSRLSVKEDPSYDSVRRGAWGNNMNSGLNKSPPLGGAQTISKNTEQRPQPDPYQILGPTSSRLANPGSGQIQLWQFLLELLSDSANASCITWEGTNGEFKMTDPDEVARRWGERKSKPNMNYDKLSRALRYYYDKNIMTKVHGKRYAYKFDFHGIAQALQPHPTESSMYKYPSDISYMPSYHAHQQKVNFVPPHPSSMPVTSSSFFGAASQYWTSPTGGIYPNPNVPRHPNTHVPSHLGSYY
In short: (§1)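 In yeast, human transcription factors were expressed with a GST fusion, then pulled down on glutathione beads and given DNA barcodes. Pooled with a tag-only sample, they were exposed to 200 nmole of a 16-mer random double-stranded DNA library (Tris/NaCl/DTT/glycerol buffer, room temperature, 30 min), washed, crosslinked with 0.1% formaldehyde, proximity-ligated using BsaI/T4 ligase for 1 h at 37 °C, PCR-amplified and read on an Illumina NextSeq500. Each hexamer's frequency of reads for a factor, divided by the matching frequency for the tag-only sample, gives the binding signal.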

ELK1 = target: T2, ELK1 (Homo sapiens, UniProt P19419 1-428); conditions: protein: recombinant; tags: N-terminal GST; dsDNA, one strand shown
T2 sequence: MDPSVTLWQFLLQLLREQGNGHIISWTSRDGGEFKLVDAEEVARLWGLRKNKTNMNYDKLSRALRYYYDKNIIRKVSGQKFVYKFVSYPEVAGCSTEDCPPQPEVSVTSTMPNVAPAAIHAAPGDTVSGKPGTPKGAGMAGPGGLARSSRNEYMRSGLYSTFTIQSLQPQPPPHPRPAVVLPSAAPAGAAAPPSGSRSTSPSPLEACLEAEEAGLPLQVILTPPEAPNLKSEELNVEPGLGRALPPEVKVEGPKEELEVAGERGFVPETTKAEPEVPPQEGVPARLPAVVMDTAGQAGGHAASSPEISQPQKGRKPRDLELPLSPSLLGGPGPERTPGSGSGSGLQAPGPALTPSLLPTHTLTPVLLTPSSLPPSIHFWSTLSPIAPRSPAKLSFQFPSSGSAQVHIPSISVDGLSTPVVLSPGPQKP
In short: as §1

GABPA = target: T3, GABPA (Homo sapiens, UniProt Q06546 1-454); conditions: protein: recombinant; tags: N-terminal GST; dsDNA, one strand shown
T3 sequence: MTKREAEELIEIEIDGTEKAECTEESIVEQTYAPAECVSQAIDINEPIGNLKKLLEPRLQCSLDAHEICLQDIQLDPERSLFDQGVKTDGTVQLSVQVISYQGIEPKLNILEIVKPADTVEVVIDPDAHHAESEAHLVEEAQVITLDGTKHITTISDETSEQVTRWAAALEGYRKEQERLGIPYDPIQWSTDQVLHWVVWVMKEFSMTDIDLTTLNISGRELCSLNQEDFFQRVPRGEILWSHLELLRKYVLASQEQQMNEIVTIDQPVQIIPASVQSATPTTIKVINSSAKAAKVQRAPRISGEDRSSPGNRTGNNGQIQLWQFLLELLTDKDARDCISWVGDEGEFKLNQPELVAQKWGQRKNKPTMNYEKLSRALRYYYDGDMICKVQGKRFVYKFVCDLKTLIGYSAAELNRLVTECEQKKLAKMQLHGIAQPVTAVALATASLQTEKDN
In short: as §1

ERG = target: T4, ERG (Homo sapiens, UniProt P11308 1-479); conditions: protein: recombinant; tags: N-terminal GST; dsDNA, one strand shown
T4 sequence: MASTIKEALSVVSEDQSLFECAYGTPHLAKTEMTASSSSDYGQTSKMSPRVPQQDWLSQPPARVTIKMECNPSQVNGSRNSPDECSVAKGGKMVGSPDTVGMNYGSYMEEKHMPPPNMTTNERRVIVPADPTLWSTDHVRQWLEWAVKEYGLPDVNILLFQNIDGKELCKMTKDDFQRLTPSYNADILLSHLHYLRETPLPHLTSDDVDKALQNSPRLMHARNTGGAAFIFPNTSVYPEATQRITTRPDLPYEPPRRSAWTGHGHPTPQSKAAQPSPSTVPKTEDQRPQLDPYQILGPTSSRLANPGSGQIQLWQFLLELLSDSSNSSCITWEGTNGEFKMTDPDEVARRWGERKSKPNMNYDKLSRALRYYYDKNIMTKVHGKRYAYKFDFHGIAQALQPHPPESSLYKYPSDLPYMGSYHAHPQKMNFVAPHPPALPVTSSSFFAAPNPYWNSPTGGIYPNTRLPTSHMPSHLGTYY
In short: as §1

ELF1 = ELF1 (Homo sapiens, UniProt P32519 1-619); conditions: protein: recombinant; tags: N-terminal GST; dsDNA, one strand shown
In short: as §1

EHF = target: T5, EHF (Homo sapiens, UniProt Q9NZC4 1-300); conditions: protein: recombinant; tags: N-terminal GST; dsDNA, one strand shown
T5 sequence: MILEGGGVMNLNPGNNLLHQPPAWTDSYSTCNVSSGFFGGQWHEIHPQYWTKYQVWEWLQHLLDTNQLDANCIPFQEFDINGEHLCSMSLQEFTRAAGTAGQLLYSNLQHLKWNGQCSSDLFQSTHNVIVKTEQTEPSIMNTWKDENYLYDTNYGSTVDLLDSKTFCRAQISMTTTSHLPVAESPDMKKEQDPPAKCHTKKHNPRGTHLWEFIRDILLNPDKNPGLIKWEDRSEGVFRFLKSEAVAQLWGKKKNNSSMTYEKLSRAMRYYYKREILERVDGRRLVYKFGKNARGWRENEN
In short: as §1

SPI1 = SPI1 (Homo sapiens, UniProt P17947 1-270); conditions: protein: recombinant; tags: N-terminal GST; dsDNA, one strand shown
In short: as §1

SPIB = SPIB (Homo sapiens, UniProt Q01892 1-262); conditions: protein: recombinant; tags: N-terminal GST; dsDNA, one strand shown
In short: as §1

ELK3 = target: T6, ELK3 (Homo sapiens, UniProt P41970 1-407); conditions: protein: recombinant; tags: N-terminal GST; dsDNA, one strand shown
T6 sequence: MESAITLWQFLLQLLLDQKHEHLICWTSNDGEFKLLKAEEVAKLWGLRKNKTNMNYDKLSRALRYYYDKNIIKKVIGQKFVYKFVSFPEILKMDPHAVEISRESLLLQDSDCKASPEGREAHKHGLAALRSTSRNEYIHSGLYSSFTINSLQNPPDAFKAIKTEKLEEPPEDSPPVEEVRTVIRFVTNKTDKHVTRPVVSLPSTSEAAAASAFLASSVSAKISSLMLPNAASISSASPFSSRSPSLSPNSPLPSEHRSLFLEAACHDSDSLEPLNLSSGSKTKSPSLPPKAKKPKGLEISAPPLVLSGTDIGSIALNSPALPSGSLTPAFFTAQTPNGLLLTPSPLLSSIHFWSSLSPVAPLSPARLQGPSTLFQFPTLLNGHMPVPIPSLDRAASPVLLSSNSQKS
In short: as §1

FEV = target: T7, FEV (Homo sapiens, UniProt Q99581 1-238); conditions: protein: recombinant; tags: N-terminal GST; dsDNA, one strand shown
T7 sequence: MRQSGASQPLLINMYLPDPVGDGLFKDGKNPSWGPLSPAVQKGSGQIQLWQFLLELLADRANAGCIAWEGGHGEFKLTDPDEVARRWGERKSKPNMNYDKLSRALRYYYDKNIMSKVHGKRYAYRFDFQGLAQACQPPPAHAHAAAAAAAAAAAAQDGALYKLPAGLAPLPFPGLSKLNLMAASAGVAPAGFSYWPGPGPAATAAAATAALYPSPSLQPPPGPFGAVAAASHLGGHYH
In short: as §1

ETV5 = ETV5 (Homo sapiens, UniProt P41161 1-510); conditions: protein: recombinant; tags: N-terminal GST; dsDNA, one strand shown
In short: as §1

HSF1 = HSF1 (Homo sapiens, UniProt Q00613 1-529); conditions: protein: recombinant; tags: N-terminal GST; chain copies: 3; dsDNA, one strand shown
In short: as §1

SPIC = target: T8, SPIC (Homo sapiens, UniProt Q8N5J4 1-248); conditions: protein: recombinant; tags: N-terminal GST; dsDNA, one strand shown
T8 sequence: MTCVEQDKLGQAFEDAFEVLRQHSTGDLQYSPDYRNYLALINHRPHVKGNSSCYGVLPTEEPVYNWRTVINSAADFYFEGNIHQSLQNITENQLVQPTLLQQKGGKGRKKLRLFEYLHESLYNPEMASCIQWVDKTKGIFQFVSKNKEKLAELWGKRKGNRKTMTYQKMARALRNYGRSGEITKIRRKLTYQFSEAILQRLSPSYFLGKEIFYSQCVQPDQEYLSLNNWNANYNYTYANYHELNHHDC
In short: as §1

ELF4 = ELF4 (Homo sapiens, UniProt Q99607 1-663); conditions: protein: recombinant; tags: N-terminal GST; dsDNA, one strand shown
In short: as §1

ELK4 = target: T9, ELK4 (Homo sapiens, UniProt P28324-2 1-405); conditions: protein: recombinant; tags: N-terminal GST; dsDNA, one strand shown
T9 sequence: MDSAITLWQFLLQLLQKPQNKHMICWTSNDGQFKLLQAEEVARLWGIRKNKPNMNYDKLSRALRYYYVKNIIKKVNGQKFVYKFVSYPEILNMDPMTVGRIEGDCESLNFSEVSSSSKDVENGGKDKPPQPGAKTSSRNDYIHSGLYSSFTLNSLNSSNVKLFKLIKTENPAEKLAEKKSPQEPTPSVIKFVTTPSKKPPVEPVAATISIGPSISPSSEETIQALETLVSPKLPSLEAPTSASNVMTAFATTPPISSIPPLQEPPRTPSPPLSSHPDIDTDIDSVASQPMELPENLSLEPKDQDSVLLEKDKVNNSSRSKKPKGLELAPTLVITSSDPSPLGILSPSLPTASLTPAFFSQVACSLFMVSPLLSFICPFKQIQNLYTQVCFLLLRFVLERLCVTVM
In short: as §1

ETV2 = target: T10, ETV2 (Homo sapiens, UniProt O00321 1-342); conditions: protein: recombinant; tags: N-terminal GST; dsDNA, one strand shown
T10 sequence: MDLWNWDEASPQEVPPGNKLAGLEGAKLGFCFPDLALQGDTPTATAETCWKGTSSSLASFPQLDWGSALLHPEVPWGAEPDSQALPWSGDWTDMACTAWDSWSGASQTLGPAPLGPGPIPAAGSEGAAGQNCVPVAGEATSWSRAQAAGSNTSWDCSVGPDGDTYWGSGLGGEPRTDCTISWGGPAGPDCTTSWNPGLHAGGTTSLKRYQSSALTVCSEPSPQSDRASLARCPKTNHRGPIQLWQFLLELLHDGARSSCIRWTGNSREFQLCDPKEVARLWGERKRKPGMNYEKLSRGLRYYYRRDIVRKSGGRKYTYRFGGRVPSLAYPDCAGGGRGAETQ
In short: as §1

ELF3 = target: T11, ELF3 (Homo sapiens, UniProt P78545 1-371); conditions: protein: recombinant; tags: N-terminal GST; dsDNA, one strand shown
T11 sequence: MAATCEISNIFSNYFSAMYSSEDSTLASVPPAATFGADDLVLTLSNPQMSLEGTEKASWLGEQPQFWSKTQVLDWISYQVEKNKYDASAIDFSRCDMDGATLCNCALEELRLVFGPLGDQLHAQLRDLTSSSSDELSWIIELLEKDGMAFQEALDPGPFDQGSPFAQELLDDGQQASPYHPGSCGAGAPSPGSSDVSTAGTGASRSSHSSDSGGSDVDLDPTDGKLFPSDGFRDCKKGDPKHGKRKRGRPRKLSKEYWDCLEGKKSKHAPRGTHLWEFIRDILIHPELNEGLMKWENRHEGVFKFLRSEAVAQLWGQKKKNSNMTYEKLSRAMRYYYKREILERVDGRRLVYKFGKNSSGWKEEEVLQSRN
In short: as §1

ETV1 = ETV1 (Homo sapiens, UniProt P50549 1-477); conditions: protein: recombinant; tags: N-terminal GST; dsDNA, one strand shown
In short: as §1

Chain of HSF1 (Q00613 whole entry): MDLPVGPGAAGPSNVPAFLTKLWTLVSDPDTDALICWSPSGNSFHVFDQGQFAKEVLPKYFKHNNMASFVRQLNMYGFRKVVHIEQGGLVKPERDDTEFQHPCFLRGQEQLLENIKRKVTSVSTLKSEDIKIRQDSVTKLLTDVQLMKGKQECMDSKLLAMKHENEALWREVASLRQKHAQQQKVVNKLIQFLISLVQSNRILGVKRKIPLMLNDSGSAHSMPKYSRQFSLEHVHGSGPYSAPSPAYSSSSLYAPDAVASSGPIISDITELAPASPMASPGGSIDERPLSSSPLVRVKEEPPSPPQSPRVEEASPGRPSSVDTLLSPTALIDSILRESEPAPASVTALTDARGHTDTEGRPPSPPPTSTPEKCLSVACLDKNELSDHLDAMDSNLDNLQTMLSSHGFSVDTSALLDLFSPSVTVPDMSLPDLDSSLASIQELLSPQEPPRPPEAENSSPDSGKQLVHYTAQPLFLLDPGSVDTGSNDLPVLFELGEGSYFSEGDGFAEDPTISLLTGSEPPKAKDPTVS
Chain of ELF4 (Q99607 whole entry): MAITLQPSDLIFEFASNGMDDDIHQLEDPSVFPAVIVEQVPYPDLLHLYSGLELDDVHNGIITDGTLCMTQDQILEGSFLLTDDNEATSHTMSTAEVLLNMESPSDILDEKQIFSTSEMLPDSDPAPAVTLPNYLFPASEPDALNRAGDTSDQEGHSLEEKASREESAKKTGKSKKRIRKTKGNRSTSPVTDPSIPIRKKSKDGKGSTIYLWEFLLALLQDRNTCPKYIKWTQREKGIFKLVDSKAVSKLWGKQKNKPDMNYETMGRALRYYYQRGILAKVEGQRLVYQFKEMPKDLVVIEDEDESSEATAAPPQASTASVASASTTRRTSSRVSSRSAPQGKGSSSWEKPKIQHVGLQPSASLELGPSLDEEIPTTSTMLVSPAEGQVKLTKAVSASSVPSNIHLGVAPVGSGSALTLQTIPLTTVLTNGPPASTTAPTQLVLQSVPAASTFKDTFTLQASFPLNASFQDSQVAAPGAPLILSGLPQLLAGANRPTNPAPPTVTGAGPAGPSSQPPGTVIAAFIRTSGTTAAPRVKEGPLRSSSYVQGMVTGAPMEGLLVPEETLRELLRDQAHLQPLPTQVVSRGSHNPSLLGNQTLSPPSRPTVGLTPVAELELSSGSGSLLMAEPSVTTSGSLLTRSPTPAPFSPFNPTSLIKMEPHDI
Chain of ETV5 (P41161 whole entry): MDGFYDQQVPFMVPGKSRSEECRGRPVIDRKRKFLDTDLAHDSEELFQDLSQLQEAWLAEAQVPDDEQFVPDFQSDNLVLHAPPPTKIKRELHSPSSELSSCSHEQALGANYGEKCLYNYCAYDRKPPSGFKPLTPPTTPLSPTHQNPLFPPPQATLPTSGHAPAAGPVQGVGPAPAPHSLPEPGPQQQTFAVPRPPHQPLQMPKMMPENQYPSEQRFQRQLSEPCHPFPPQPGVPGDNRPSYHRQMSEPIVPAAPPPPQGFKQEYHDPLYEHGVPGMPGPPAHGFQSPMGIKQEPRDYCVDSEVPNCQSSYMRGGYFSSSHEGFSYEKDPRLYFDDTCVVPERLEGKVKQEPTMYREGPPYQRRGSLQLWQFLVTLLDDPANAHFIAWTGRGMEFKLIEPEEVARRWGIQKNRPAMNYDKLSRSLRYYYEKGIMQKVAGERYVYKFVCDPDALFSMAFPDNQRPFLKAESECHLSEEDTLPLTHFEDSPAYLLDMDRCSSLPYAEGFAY
Chain of SPIB (Q01892 whole entry): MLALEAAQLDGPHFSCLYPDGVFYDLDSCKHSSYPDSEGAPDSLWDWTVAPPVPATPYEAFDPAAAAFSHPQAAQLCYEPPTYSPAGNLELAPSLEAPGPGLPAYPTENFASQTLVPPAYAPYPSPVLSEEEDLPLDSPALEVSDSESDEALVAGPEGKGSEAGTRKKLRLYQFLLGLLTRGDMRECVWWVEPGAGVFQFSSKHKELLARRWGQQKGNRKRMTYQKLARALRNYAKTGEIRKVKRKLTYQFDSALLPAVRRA
Chain of ETV1 (P50549 whole entry): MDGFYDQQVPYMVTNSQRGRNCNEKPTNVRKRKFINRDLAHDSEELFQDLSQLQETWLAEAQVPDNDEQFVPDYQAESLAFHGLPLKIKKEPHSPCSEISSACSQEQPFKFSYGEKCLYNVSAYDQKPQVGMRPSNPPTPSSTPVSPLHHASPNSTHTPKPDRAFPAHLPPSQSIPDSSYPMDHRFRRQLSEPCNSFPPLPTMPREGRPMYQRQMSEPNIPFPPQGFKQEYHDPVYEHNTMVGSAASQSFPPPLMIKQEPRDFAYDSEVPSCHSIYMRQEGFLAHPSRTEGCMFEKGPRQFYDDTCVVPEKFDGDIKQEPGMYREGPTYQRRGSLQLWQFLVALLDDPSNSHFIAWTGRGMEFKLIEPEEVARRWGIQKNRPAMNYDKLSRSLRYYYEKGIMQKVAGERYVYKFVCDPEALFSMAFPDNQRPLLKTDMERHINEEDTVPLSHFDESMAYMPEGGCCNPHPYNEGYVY
Chain of ELF1 (P32519 whole entry): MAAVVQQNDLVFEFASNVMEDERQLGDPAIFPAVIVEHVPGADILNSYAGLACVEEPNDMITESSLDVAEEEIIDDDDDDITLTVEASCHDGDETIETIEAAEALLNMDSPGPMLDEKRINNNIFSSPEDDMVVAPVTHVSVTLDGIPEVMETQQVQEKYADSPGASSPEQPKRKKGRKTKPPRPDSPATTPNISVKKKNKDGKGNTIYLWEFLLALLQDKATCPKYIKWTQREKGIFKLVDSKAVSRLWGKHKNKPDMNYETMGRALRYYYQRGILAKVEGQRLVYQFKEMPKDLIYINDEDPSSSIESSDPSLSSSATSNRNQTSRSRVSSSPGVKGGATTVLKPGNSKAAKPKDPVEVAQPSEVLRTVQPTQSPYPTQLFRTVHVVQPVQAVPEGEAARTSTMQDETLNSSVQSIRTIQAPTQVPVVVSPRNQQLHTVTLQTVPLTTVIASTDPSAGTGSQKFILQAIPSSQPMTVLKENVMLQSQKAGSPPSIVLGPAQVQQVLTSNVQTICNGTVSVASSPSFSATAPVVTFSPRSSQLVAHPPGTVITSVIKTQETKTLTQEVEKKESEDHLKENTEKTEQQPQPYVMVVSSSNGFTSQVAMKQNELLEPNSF

GAAACA was tested, and the binding signal (FLI1) was 1.38 fold enrichment (6-mer frequency, TF over GST control), the binding signal (ELK1) was 1.4 fold enrichment (6-mer frequency, TF over GST control) and the binding signal (GABPA) was 1.22 fold enrichment (6-mer frequency, TF over GST control). The binding signal (ERG) was 1.32 fold enrichment (6-mer frequency, TF over GST control), the binding signal (ELF1) was 1.35 fold enrichment (6-mer frequency, TF over GST control) and the binding signal (EHF) was 1.45 fold enrichment (6-mer frequency, TF over GST control). For the same sequence, the binding signal (SPI1) was 1.3 fold enrichment (6-mer frequency, TF over GST control), the binding signal (SPIB) was 1.36 fold enrichment (6-mer frequency, TF over GST control) and the binding signal (ELK3) was 1.38 fold enrichment (6-mer frequency, TF over GST control). For the same sequence, the binding signal (FEV) was 1.33 fold enrichment (6-mer frequency, TF over GST control), the binding signal (ETV5) was 1.46 fold enrichment (6-mer frequency, TF over GST control) and the binding signal (HSF1) was 1.22 fold enrichment (6-mer frequency, TF over GST control). For the same sequence, the binding signal (SPIC) was 1.38 fold enrichment (6-mer frequency, TF over GST control), the binding signal (ELF4) was 1.3 fold enrichment (6-mer frequency, TF over GST control) and the binding signal (ELK4) was 1.22 fold enrichment (6-mer frequency, TF over GST control). For the same sequence, the binding signal (ETV2) was 1.44 fold enrichment (6-mer frequency, TF over GST control), the binding signal (ELF3) was 1.52 fold enrichment (6-mer frequency, TF over GST control) and the binding signal (ETV1) was 1.26 fold enrichment (6-mer frequency, TF over GST control).
